Values joined by “and” are separate entries in the source; they are usually repeats but may differ in a detail not shown here. Equal values may be shown once. Some compounds were tested as several samples or in several runs, with calls that do not always agree. Active and inactive are the calls of the source. A call without a number means that no potency is given here. The call rests on the fitted dose curve.
Target: Thyrotropin-releasing hormone receptor (Homo sapiens) (UniProt P34981)
Test: qHTS assay to identify small molecule agonists of the thyrotropin-releasing hormone receptor (TRHR) signaling pathway (AID 1346891)
Details: TRHR-HEK293 calcium fluorescence, agonist mode; series mostly up to 57.6 µM
Method in brief: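 HEK293 cells expressing TRHR plated 18 h at 37 C/5% CO2, calcium dye-loaded 2 h at 37 C, then compound added (agonist mode); kinetic calcium fluorescence read 3 min at 1 s intervals; 15 concentrations in triplicate.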
Potency means the concentration at half of the fitted maximal effect.

Chain of Thyrotropin-releasing hormone receptor (Homo sapiens) (P34981 whole entry, looked up): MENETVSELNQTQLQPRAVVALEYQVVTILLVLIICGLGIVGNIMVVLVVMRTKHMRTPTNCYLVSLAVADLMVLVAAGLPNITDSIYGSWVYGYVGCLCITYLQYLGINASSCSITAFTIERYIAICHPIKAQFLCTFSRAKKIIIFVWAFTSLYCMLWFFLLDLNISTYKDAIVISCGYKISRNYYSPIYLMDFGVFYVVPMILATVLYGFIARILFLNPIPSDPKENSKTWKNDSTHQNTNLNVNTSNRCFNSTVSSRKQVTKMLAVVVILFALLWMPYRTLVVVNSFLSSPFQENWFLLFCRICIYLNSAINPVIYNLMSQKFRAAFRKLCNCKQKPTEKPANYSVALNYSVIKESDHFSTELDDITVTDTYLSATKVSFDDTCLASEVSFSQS

| SMILES | Potency |
| --- | --- |
| Nc1cc(-c2ccncc2)c[nH]c1=O | inactive |
| Oc1ccc(OCc2ccccc2)cc1 | inactive |
| CCOC(=O)C1OC1c1ccccc1 (centres undefined) | inactive |
| O=C(O)c1ccc([N+](=O)[O-])cc1 | inactive |
| Cc1cc(=O)[nH]c(C(C)C)n1 | inactive |
| NC(=O)/N=N/C(N)=O | inactive |
| CCCCCCCCCCCCOCC1CO1 (centres undefined) | inactive |
| O=S(=O)(O)CCS | inactive |
| O=C(O)c1cc(-c2ccccc2)nc2ccccc12 | inactive |
| OC1CCCC1 | inactive |
| COC(=O)c1ccccc1O | inactive |
| Cc1ccc(N)c(S(=O)(=O)O)c1 | inactive |
| CCCCOCCOCCOC(=O)CCCCC(=O)OCCOCCOCCCC | inactive |
| CCCCC(CC)COC(C)=O (centres undefined) | inactive |
| CC1=C(/C=C/C(C)=C/C=C/C(C)=C/CO)C(C)(C)CCC1 | inactive |
| Cc1cc(Cc2ccc(N)c(C)c2)ccc1N | inactive |
| NCCc1ccc(O)c(O)c1 | inactive |
| C=C(C#N)C(=O)OCC | inactive |
| O=[N+]([O-])C(CO)(CO)CO | inactive |
| NS(=O)(=O)c1cc2c(cc1Cl)NC=NS2(=O)=O | inactive |
| CCOC(=O)/C=C\C(=O)OCC | inactive |
| CC(C)(N=C=O)c1cccc(C(C)(C)N=C=O)c1 | inactive |
| CC[Si](OC(C)=O)(OC(C)=O)OC(C)=O | inactive |
| C=C(C)C(=O)OCCCCCCCCCCCC | inactive |
| C=C(C)C(=O)OCCC[Si](OC)(OC)OC | inactive |
| COCC(C)O (centres undefined) | inactive |
| O=C1CCCCC1 | inactive |
| CCCCCCCCCCCCN | inactive and 38.9 µM (active) |
| CC1CC(OC(=O)c2ccccc2O)CC(C)(C)C1 (centres undefined) | inactive |
